Screening results as filed in PubChem.
The sample as a whole holds a higher share of hits than the screen did.
CHX counter: Cycloheximide Counterscreen for Small Molecule Inhibitors of Shiga Toxin; cell reporter, cycloheximide protein synthesis inhibition counterscreen; max response, %; 300,000 tested, 12% active; in the data active = max response mostly above about 13%, no sharp cut-off; inactive = mostly below about 14%; also: read at 38.3 µM for the half of the compounds with a filed dose
Marburg entry inh: qHTS for inhibitors of binding or entry into cells for Marburg Virus | 300,000 tested, 1.8% active | Potency, µM (highest dose often 37.8 µM), actives largely listed as inhibitors | Marburg virus pseudotyped entry inhibition, cell reporter; calls by dose curve; tested in HEK293 cells
LASV entry inh: qHTS for Inhibitors of binding or entry into cells for Lassa Virus; Lassa virus pseudotype entry inhibition, cell reporter; Potency, µM (doses to about 37.9 µM), actives largely listed as inhibitors; 300,000 tested, 1.2% active; AID 540256, 2011; calls by dose curve; tested in HEK293 cells; also: nearly all actives have a fitted effect of over 50% in size
Vaccinia Venus: qHTS for Stage-Specific Inhibitors of Vaccinia Orthopoxvirus: Venus Reporter Primary qHTS; Vaccinia virus Venus reporter expression, fluorescence; Potency, µM (top dose mostly 36.5 µM), most hits filed as inhibitors; 330,000 tested, 0.46% active; calls by dose curve; tested in A549 cells; also: nearly all actives have a fitted effect of over 30% in size
Vaccinia mCherry: qHTS for Stage-Specific Inhibitors of Vaccinia Orthopoxvirus: mCherry Reporter Primary qHTS; AID 720579, 2013; 310,000 tested, 0.63% active; Vaccinia virus mCherry reporter infection, fluorescence; Potency, µM (highest dose often 36.5 µM), hits mostly inhibitors; calls by dose curve; tested in A549 cells; also: nearly all actives have a fitted effect of over 35% in size
Shiga inhibitor: A qHTS for Small Molecule Inhibitors of Shiga Toxin; AID 2315, 2010; inhibition, % at 38.7 µM; Vero cells, Shiga toxin protein synthesis inhibition reporter; 290,000 tested, 9.2% active; in the data active = inhibition mostly above about 28%, no sharp cut-off; inactive = mostly below about 43%
Numbers stand for hits; – = inactive; ? = inconclusive; · = not tested or not shown; [ ] = remark or other dose.

SMILES	CHX counter	Marburg entry inh	LASV entry inh	Vaccinia Venus	Vaccinia mCherry	Shiga inhibitor
Cc1ccc(NC(=O)c2cc3c(-c4ccccc4)nn(-c4ccccc4)c3s2)cc1	·	–	–	–	–	·
CC1(C)CC(=O)c2cc(C(=O)Nc3ccccc3)c(=O)[nH]c2C1	·	·	·	–	–	·
CCOC(=O)C(C)Oc1cccc2c(=O)n(CC(=O)Nc3ccc4c(c3)OCCO4)ccc12 (stereo not given)	–	–	–	–	–	–
O=C(Cc1cccs1)Nc1ccccc1F	18.2	?	?	–	–	–
COC(=O)c1ccc(Cn2c(C)c(C(=O)NCc3ccco3)sc2=O)o1	·	·	·	–	–	·
Cc1ccc(NC(=O)Cn2c(O)c(N=NC(N)=O)c3ccccc32)cc1	–	?	?	–	–	–
CCN(CC(O)Cn1c2ccccc2c2ccccc21)S(=O)(=O)c1ccc(F)cc1 (stereo not given)	–	?	–	·	·	–
Cc1onc(COc2ccccc2O)c1Br	18	?	–	–	–	–
Cc1ccc(-c2nc(CN(C)C3CCOCC3)c(C)o2)s1	–	·	·	·	·	–
Cc1ccc(-c2nc3ccc(C(=O)O)cc3nc2-c2ccc(C)cc2)cc1	–	–	–	·	·	–
CCc1ccc(C(=O)c2cn(CC(=O)Nc3ccc(F)cc3)c3cc4c(cc3c2=O)OCO4)cc1	·	?	?	–	–	·
O=C(c1cnc2nc3ccccc3n2c1)c1cc(F)ccc1O	14	–	?	–	–	–
O=C(c1ccc2c(c1)OCCCO2)c1cccs1	31	–	?	·	·	44
COc1ccc(-c2cc(C3CCN(Cc4ccc([N+](=O)[O-])cc4)CC3)[nH]n2)cc1	–	?	–	–	–	–
O=C(N1CCN(c2ccccn2)CC1)C(Cl)(Cl)Cl	28	–	–	–	–	34
O=C(OCc1nc2ccccc2s1)c1ccccc1O	67	–	–	–	–	58
COc1ccc(Oc2cc(C)c3ccccc3n2)cc1	–	–	–	–	·	69.1
CCOC(=O)c1ccccc1NC(=O)CSc1nc(=O)[nH]c2c1CCC2	·	·	–	–[7.34 µM]	–[7.34 µM]	·
O=C(NC1=NCCS1)c1cc(-c2ccc(F)cc2)nc2ccccc12	17	?	–	–	–	–
Cn1c(-c2ccccn2)[n+](C)c2ccccc21	–	–	–	–	–	–
COC(=O)c1c(OCc2ccccn2)cc(=O)n2c1CCN(Cc1cccc(C(F)(F)F)c1)CC2	·	·	·	–	–	·
C[C@H](NC(=O)c1ccccc1F)C(=O)N1CCC2(CC1)NCCc1[nH]cnc12	–	–	?	–	–	–
CCn1c(SCc2ccccc2Cl)nc2ccccc21	35	–	–	–	·	–
Cc1nnc(C)c2c(C)n(-c3ccc(Br)cc3)c(C)c12	–	–	·	·	·	–
COc1cccc(CN2CCNC(=O)C2CC(=O)NCCn2ccc3ccccc32)c1OC (stereo not given)	–	·	·	·	·	–
SMILES	CHX counter	Marburg entry inh	LASV entry inh	Vaccinia Venus	Vaccinia mCherry	Shiga inhibitor
O=C1CC(c2ccc3ccccc3c2)NN1 (stereo not given)	·	·	·	–	–	·
CCCCNc1ncnc2c1cnn2Cc1ccc(Cl)cc1	–	·	·	·	·	–
CCN(CC(=O)Nc1ccc(NC(C)=O)cc1)C(=O)c1cc(CN2C(=O)c3ccccc3C2=O)ccc1OC	·	–	–	–	–	·
c1ccc(-c2noc(-c3cccc4ccccc34)n2)cc1	54.4	–	?	–	·	50.1
O=C1C=C(c2c(O)ccc3ccccc23)c2ccccc2C1=O	·	?	6.31µM	11.2µM	10µM	·
Oc1ccc(CNc2ccccc2)c2cccnc12	–	?	?	·	·	–
COc1ccccc1-n1c(SCC(=O)OC(C)C)nc2cccnc21	–	·	·	·	·	–
O=c1c2[nH]c3ccc(F)cc3c2nc2n1CCS2	–	?	–	–	–	–
COc1c(Cl)cc(Cl)cc1CNCCSc1nnnn1C	·	–	–	–	–	·
Cc1csc(NC(=O)c2ccccc2)n1	43	·	·	·	·	·
